Each structure is given as a SMILES string. Calls of active or inactive are those of the source. The calls were made as follows: active = hit-call score of the fitted dose curve at least 0.9, where 1 is the maximum; inactive = score below 0.9.

The test in a line: ATG_NFI_CIS: Attagene CIS-FACTORIAL HepG2 Assay for human Nuclear Factor I (NFI) (AID 2282989). Conditions: HepG2 cis-regulatory reporter, NFI response element transcription; actives raise or lower the signal. The procedure:
ATG_CIS is a cell-based, multiplexed-readout assay that uses HepG2, a human liver cell line, with measurements taken at 24 hours after chemical dosing in a 24-well plate.ATG_NFI_CIS is one of 52 assay component(s) measured or calculated from the ATG_CIS assay. It is designed to make measurements of mRNA induction, a form of inducible reporter, as detected with fluorescence intensity signals by Reverse transcription polymerase chain reaction (RT-PCR) and Capillary electrophoresis technology.Data from the assay component ATG_NFI_CIS was analyzed into 1 assay endpoint. This assay endpoint, ATG_NFI_CIS, was analyzed with bidirectional fitting relative to DMSO as the negative control and baseline of activity. Using a type of inducible reporter, measures of mRNA for gain or loss-of-signal activity can be used to understand the reporter gene at the transcription factor-level as they relate to the gene NFIA. Furthermore, this assay endpoint can be referred to as a primary readout, because this assay has produced multiple assay endpoints where this one serves a reporter gene function. To generalize the intended target to other relatable targets, this assay endpoint is annotated to the dna binding intended target family, where the subfamily is nuclear factor I.
Human liver HepG2 cells are transiently transfected with multiple reporter transcription units (MRTUs) in 6-well plates using FuGene 6 reagent (Roche; 3 ml FuGene/1 mg DNA). The MRTU constructs are regulated by a cis-regulating element (promoter). […] A major difference between the CIS and TRANS system is that in CIS activities of endogenous TFs are measured, whereas the TRANS assay evaluates changes in activities of exogenous, chimeric NR-Gal4 proteins. […] At the end of 24 hour incubation, total RNA was isolated using TriZol reagent (Invitrogen). The isolated RNA is then reverse-transcribed using oligo(dT) primer and Mo-MLV reverse transcriptase (Invitrogen) with DNAse I (Ambion) treatment for 30 min. The one-tenth of the produced cDNA was amplified by PCR using Taq DNA polymerase (Invitrogen) and two reporter sequence-specific primers. The PCR products were fluorescently labeled by primer extension with 6-arboxyfluorescein (6-FAM) 5'-labeled reporter sequence-specific primer (2 min at 95 C, 20 s at 68 C and 10 min at 72 C) and these products were digested with 5U of HpaI (New England Biolabs) for 2h at 37 C. The fragments were purified using Qiaquick PCR columns (Qiagen), analyzed on an ABI 3130xL genetic analyzer (Applied Biosystems) with peak positions identified by using a set of X-rhodamine (ROX)-labeled MapMarker1000 molecular weight standards (BioVentures). The raw capillary electrophoresis data was processed using Attagraph software (Attagene).
As to `NCCCN1CCOCC1`, the call was inactive. As to `Cc1cccc(C)c1[N+](=O)[O-]`, the outcome was inactive.

Turning to `CCN(CC)c1ccc(C(=C2C=CC(=[N+](CC)CC)C=C2)c2ccc(S(=O)(=O)O)cc2S(=O)(=O)[O-])cc1`, the compound was called inactive. On the same count and under the same terms, the result for `CCCC(=O)c1cc(O)c(O)cc1O` reads “inactive”; that for `CCCCCCCCCCCCSC`, “inactive”; that for `CCC(O)CO` (stereo not given), “inactive”.

For `O=C(O)c1ccc(C(=O)O)cc1`, the outcome was inactive. Still for that read-out and setting: to `c1ccc2sc(SN(C3CCCCC3)C3CCCCC3)nc2c1` belongs “inactive”. As to `Clc1nc(C(Cl)(Cl)Cl)c(Cl)c(Cl)c1Cl`, the AC50 was 52.4 µM (active). With `CC(C)=CCC[C@](C)(O)[C@@H]1CC=C(C)CC1`, the outcome was inactive. `Cc1ccc(C=O)s1`: the result was inactive. For `C=C(C)C(=O)OCc1ccccc1`, the compound was called inactive. For `CCCCCC(CO)CCC` (stereo not given), the call was inactive.

As for `Cc1c(Cl)c(=O)oc2cc(O)ccc12`, the result was inactive. Regarding `CO[Si](CCCn1c(=O)n(CCC[Si](OC)(OC)OC)c(=O)n(CCC[Si](OC)(OC)OC)c1=O)(OC)OC`, the compound was classed as inactive. Consider `CN1Cc2c(N)cccc2C(c2ccccc2)C1` (stereo not given), for which the compound was called inactive. The same measure, in the same setting: the result for `CC(=O)OCc1ccc2c(c1)OCO2` reads “inactive”; that for `NC(N)=NC(=O)c1nc(Cl)c(N)nc1N`, “inactive”; that for `NNc1nc(-c2ccc(N)cc2)cs1`, “inactive”. For the compound `C=C(C)C(=O)O[C@H]1C[C@@H]2CC[C@@]1(C)C2(C)C`, the outcome was inactive. For the compound `c1cc(C(c2ccc(OCC3CO3)cc2)c2ccc(OCC3CO3)cc2)ccc1OCC1CO1` (stereo not given), the AC50 was 10.1 µM (active).

For the compound `COCCOCCOCCOCCOCCO`, the outcome was inactive. Still for that read-out and setting: the result for `CCCOCC(C)O` (stereo not given) reads “inactive”; that for `C=C(C)C(=O)O`, “inactive”; that for `C=C[Si](OCC)(OCC)OCC`, “inactive”. For the compound `CN(C)CCOCCN(C)C`, the outcome was inactive.

With `COCCCOc1ccnc(CS(=O)c2nc3ccccc3[nH]2)c1C` (stereo not given), the result was inactive. On the same count and under the same terms, the result for `CC(C)[C@@H]1CC[C@@H](C)CC1=O` reads “inactive”; that for `CC1CCC(C(C)(C)O)CC1` (stereo not given), “inactive”.

With `CCCc1ccccc1O`, the outcome was inactive. On the same count and under the same terms, to `CCC(=O)OCc1ccccc1` belongs “inactive”; to `NCCOCCO`, “inactive”.

Consider `COc1ccnc(CS(=O)c2nc3cc(OC(F)F)ccc3[nH]2)c1OC` (stereo not given), for which the compound was classed as inactive. On the same count and under the same terms, the result for `O=C(O)CCSCCC(=O)O` reads “inactive”. On to `C=C(C)[C@@H]1CCC2=CC(=O)C[C@@H](C)[C@]2(C)C1`, for which the outcome was inactive.

With `CCC(=O)/C=C/C1C(C)=CCCC1(C)C` (stereo not given), the compound was classed as inactive. With `COC(=O)c1ccc(C)cc1`, the result was inactive. Regarding `CSc1nnc(C(C)(C)C)c(=O)[nH]1`, the compound was called inactive. Take `CC(C)OP(=O)(CP(=O)(OC(C)C)OC(C)C)OC(C)C`: the compound was called inactive. On the same count and under the same terms, the result for `CCCCCCCCCCC(CO)CCCCCCCC` (stereo not given) reads “inactive”.

The term AC50 denotes the midpoint of the concentration-response curve, whichever way the signal moves.

Source of the values: PubChem BioAssay (EPA / NIEHS).
